In PubChem BioAssay AID624202 (National Center for Advancing Translational Sciences (NCATS), 2012):
Out of some 380,000 compounds screened, about 4,000 (1.1%) were called active. Roughly 3% stayed inconclusive and do not appear here. Shown is part of a subset that was picked to be rich in actives. A number with no mark means an inactive call. Calls come from the whole dose curve; as a rule, active = well fitted activation curve with a large enough effect; inconclusive = small, poorly fitted or top-dose-only effect; inactive = no such curve, though single readings can be large or run the other way.

test: qHTS Assay to Identify Small Molecule Activators of BRCA1 Expression; settings: MCF7-BRCA1-FFLuc reporter, luminescence, 48 h; series mostly up to 46.1 µM; activation: at the top concentration; note: nearly all actives have a fitted effect of over 80% in size
Outline: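 First, MCF7-BRCA1-FFLuc cells (2000/well) attach for 2 h; next, compounds are pin-added and incubated 48 h at 37 °C; finally, luciferase reagent is added and luminescence read after 15 min.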
Potency is the fitted concentration of half-maximal effect.

Structure (SMILES)	activation [%]	Potency
Cc1cc(C)c(NC(=O)Cn2c(SCC(=O)NCc3ccccc3)nc3ccccc32)c(C)c1	0	
CC(=O)c1cccc(NC(=O)Nc2ccc(C)cc2)c1		14.1 µM (active)
O=C(CSc1nc2ccccc2c(=O)n1-c1ccccc1F)N1CCOCC1	-6.09	
Cc1cccc2nc(CNc3ccc(F)cc3)cn12		12.6 µM (active)
COc1cc2nc(N3CCCN(C)CC3)nc(NC3CC3)c2cc1OC	-1.84	
Cc1cc(C)c(NC(=O)CCc2c(C)nc3c(c(C)nn3C(C)(C)C)c2C)c(C)c1	0.411	
COc1ccc(S(=O)(=O)NCCSc2nnnn2-c2ccccc2)cc1	-7.8	
NS(=O)(=O)c1ccc(NC(=O)CSc2nnc3c(n2)[nH]c2ccccc23)cc1	0	
CCn1cc2nc(SCc3ccccc3Cl)n(CCc3ccccc3)c(=O)c2n1	0	
COc1ccc(-c2cc(-c3ccccc3)nc3c2COc2ccc(Cl)cc2-3)cc1	13.1	
COc1ccc(-c2ocnc2C(=O)Nc2ccc3c(c2)CCC3)cc1	43	
COc1ccc(CN2C(=O)C(C)S/C2=N/N=C/c2ccco2)cc1 (stereo not given)		11.2 µM (active)
CCc1ccc(C(=O)COC(=O)c2ccco2)cc1	55.8	
Cc1cc(C)cc(NC(=O)CCS(=O)(=O)c2cc3c4c(c2)CCN4C(=O)CC3)c1	6.06	
CC(=O)NN=C(C)c1ccc(NC(=O)C2CC2)cc1	13.3	
CC(C)(C)NC(=O)Cn1nnc(-c2ccccc2Cl)n1		12.6 µM (active)
COc1ccc2c(c1)O/C(=C\c1ccccc1O)C2=O		12.6 µM (active)
O=C(CN1CCCCCC1)Nc1ccc(Cl)cc1F	-8.5	
CC(C)c1ccc(NC(=O)Cn2ncc3ccccc32)cc1		10 µM (active)
CC(=O)c1cccc(NC(=O)c2nc(-c3ccccc3)n(-c3cccc(C)c3)n2)c1	-0.252	
NS(=O)(=O)c1ccc(Nc2nc(-c3ccccc3)cs2)cc1		7.08 µM (active)
CCN(c1cccc(C)c1)S(=O)(=O)c1ccc(-c2coc(C)n2)cc1	7.61	

Structure (SMILES)	activation [%]	Potency
Cc1ccc(NC(=O)C(c2ccccc2)N2CCN(C(=O)c3ccco3)CC2)cc1 (stereo not given)	4.49	
CCn1nnnc1SCC(=O)c1ccc(C)cc1C		6.31 µM (active)
CC1CCN(Cc2nc(-c3ccc(Cl)cc3)no2)CC1		8.91 µM (active)
COc1cccc(OCc2cc(C(=O)N3CCN(C(=O)c4ccco4)CC3)no2)c1		11.2 µM (active)
CCOc1ccc(CCNC(=O)c2cc3c(=O)n(C)c4ccccc4c3n2C)cc1	4.71	
CC(C)(C)C(=O)c1cnc(Nc2ccccc2)s1		4.47 µM (active)
CCC(CC)NC(=O)CSc1nnc(-c2c[nH]c3ccccc23)o1	0	
Cc1cccc(NC(=O)Cn2c(=O)n(CCC(C)C)c(=O)c3cccnc32)c1	-3.64	
COc1cc2[nH]c(=O)n(Cc3ccc(C(=O)NCc4ccc(C)cc4)cc3)c(=O)c2cc1OC	0	
Cc1ccccc1NC(=O)Cn1c(=O)n(CCc2ccccc2)c(=O)c2ccccc21	-32.7	
CCCCN(C)S(=O)(=O)c1ccc(C(=O)Nc2sc3c(c2C(N)=O)CC(C)(C)NC3(C)C)cc1	-0.616	
Cc1cc(NC(=O)COC(=O)/C=C/c2ccc(C)o2)no1	-15.1	
CCn1c2ccc(F)cc2c2nnc(SCCN3CCOCC3)nc21	-40.1	
Cc1nn(CC(=O)Nc2ccc3c(c2)nc(CN2CCCCC2)n3C)c(=O)c2ccccc12	-21.1	
Cn1cccc1C(=O)Nc1nccs1	55	
O=C(NCc1ccccn1)c1cc(-c2ccccc2Cl)on1		10 µM (active)
CCCN1CNC(=S)N(CCc2ccccc2)C1	7.02	
C=CCNC(=O)c1ccc2nc(-c3ccco3)c(-c3ccco3)nc2c1	8.64	
SCc1nc2ccc(Cl)cc2[nH]1	-28.9	
CN(Cc1ccccc1)c1ncnc2onc(-c3ccc(F)cc3)c12	-18.2	
O=C(O)/C=C/C(=O)NNc1ccc([N+](=O)[O-])cc1	0	
C(=Nc1ccc(/C=C/c2ccnc3ccccc23)cc1)Nc1ccc(/C=C/c2ccnc3ccccc23)cc1	-8.64	

Structure (SMILES)	activation [%]	Potency
Cc1cc(NC(=O)c2ccc(-c3ccc(Cl)cc3)o2)cc(-c2nc3ncccc3o2)c1O	16.6	
S=C(Nc1ccc(Cl)cc1Cl)N1CCCC1	97.8	
O=C(Nc1cccc(F)c1)NC1CCCCCCC1		3.55 µM (active)
COc1ccccc1CNC(=O)CCCn1c(=O)c2ccccc2n(CC(=O)Nc2ccc(C)cc2Cl)c1=O	-11.4	
O=S(=O)(c1ccc(C2CCCCC2)cc1)N1CCN(c2ccc(Cl)c(Cl)c2)CC1	3.15	
CC(=O)c1cc(C#N)c(SCC(=O)Nc2nccs2)nc1C		2 µM (active)
COc1ccc2nc(SCC(=O)Nc3c(C)cc(C)cc3C)[nH]c2c1	4.09	
C[C@H](NC(=O)NCCc1ccccc1)C(=O)O	-23.9	
CC(=O)Nc1cccc(-c2cnc3ccccc3n2)c1		3.98 µM (active)
O=C(Nc1cccc(F)c1)[C@@H]1CCCN1	-1.33	
N/C(=N\OC(=O)CCC1CCCCC1)c1ccccn1		7.94 µM (active)
CCOC(=O)c1c(C)[nH]c(C)c1S(=O)(=O)N1CCC(C(=O)Nc2ccc(C)c(Cl)c2)CC1	-39.2	
O=C(COC(=O)c1ccccc1C(=O)c1ccccc1)c1ccco1	2.69	
Cc1cc(C(=O)NCCc2ccc(Cl)cc2)c(C)o1		8.91 µM (active)
CC(C)Oc1ccc(CNC(=O)C2CCN(c3nc4ccccc4n(C)c3=O)CC2)cc1	-1.95	
CCC(C)N(c1ccc(/C=C/c2ccnc3ccccc23)cc1)C(C)CC (stereo not given)	3.42	
COc1ccccc1OCCNC(=O)CCNC(=O)c1ccccc1Cl	-0.0194	
Cc1ccc(C)c(N2CCN(C(=O)CCc3nc(-c4cccc(C(F)(F)F)c4)no3)CC2)c1	49.1	
Cc1ccccc1Nc1nn2c(=O)c3ccc(C(=O)NCCc4ccc(Cl)cc4)cc3nc2s1	1.1	
COc1ccccc1NC(=O)Cn1cnc2ccc(S(=O)(=O)N3CCC(C)CC3)cc2c1=O	-3.73	
Cc1cccc(NC(=O)N2CCN(C)c3ncccc32)c1C	9.79	
O=C(Nc1ccc2nccnc2c1)c1ccco1		10 µM (active)

Structure (SMILES)	activation [%]	Potency
CCCCn1nc(C(=O)N2CCc3ccccc32)c2ccccc2c1=O	-9.5	
CCN(C(=O)Cn1cnc2sc(C)c(S(=O)(=O)N3CCN(c4ncccn4)CC3)c2c1=O)c1ccccc1F	6.29	
O=C(c1noc2c1CCCC2)N1CCc2ccccc2C1		5.62 µM (active)
Cc1ccc(-c2noc(CSc3nnc(-c4ccc(Cl)cc4)n3C)n2)cc1	3.58	
COc1cccc(C(O)Cc2nc3ccccc3n2C)c1OC (stereo not given)	43	
Cc1csc(NCC(=O)c2c[nH]c3ccccc23)n1	14	
COc1ccc(Cc2n[nH]c(=S)n2NC(=O)Nc2ccc(C)cc2)cc1		12.6 µM (active)
O=C(Nc1ccc(F)cc1F)c1ccc2c(=O)n3c(nc2c1)CCCCC3	4.14	
O=C(NCCC1=CCCCC1)c1ccc(-n2cncn2)cc1		3.16 µM (active)
Cc1cc2ccccc2n1CCNC(=O)c1ccc(F)cc1	-31.6	
CCN(CCCNC(=O)c1c(C)oc2ncn(CC(C)C)c(=O)c12)Cc1ccccc1	0	
CCC(C)(C)NC(=O)C(c1ccccn1)N(C(=O)c1csnn1)c1ccccc1 (stereo not given)	-9.03	
CCOc1ccc(OCC)c(NC(=O)CN(c2ccc(C)cc2)S(=O)(=O)c2c(C)n[nH]c2C)c1	-79.3	
CCc1ccccc1NC(=O)c1cc(-c2ccc3c(c2)OCO3)on1	62.1	
COC(=O)c1ccc(Cn2c(SCC(=O)N(C)c3ccccc3)nc3ccccc32)cc1	-0.941	
CCOc1cc(C2c3c(-c4ccc(Br)cc4)n[nH]c3C(=O)N2c2ccc(Cl)cc2)ccc1O (stereo not given)	-76.9	
O=C(Cn1c(=O)n(Cc2cccs2)c(=O)c2cccnc21)Nc1ccc(F)cc1	-25.9	
CCc1ccccc1NC(=O)Cn1c(=O)n(CC2CCC(C(=O)NCCc3ccccc3)CC2)c(=O)c2ccccc21 (stereo not given)	5.1	
COc1ccccc1C(=O)NCCC(=O)NC1=NCCS1	-5.3	
O=C(Nc1ccccc1C(F)(F)F)c1cc(-c2ccc(O)cc2)on1		11.2 µM (active)
Cc1cccc(NC(=O)COC(=O)c2ccccc2OCc2cccc(Br)c2)c1	0	
COc1cncc(-c2cnc3sc(NCCc4ccccn4)nn23)c1	-32.3	

Structure (SMILES)	activation [%]	Potency
CCCCNC(=O)Cn1c(SCc2cccc(Cl)c2)nc2ccncc21	0	
O=C(c1ccc2c(c1)N(Cc1ccc(Cl)cc1)C(=O)c1ccccc1S2(=O)=O)N1CCCCC1	7.95	
O=C(COc1ccccc1F)OCc1cc(=O)n2nc(C3CCCCC3)sc2n1	8.78	
CCOc1ccc(CCNC(=O)c2csc3c2CCCCC3)cc1	-1.32	
CCOc1ccc(NC(=O)Nc2cc(C)on2)cc1		7.94 µM (active)
CCc1ccccc1NC(=O)Cc1ccc(NC(=O)N2CCCCc3ccccc32)cc1	0	
O=C(Nc1ccccc1)c1ccc(NC(=O)c2cccs2)cc1		7.94 µM (active)
COc1ccccc1-c1sc2ccccc2c1-c1ccc(C(C)=O)cc1	-15.5	
O=C(NCCN1CCCC(O)C1)c1cc(COc2c(F)cccc2F)on1 (stereo not given)	5.2	
CCC(C(=O)Nc1cc(OC)ccc1OC)n1c(=O)c(C(F)(F)F)nc2ccccc21 (stereo not given)	0	
Fc1ccccc1COc1cccc2cccnc12		7.94 µM (active)
COc1ccc(C2NC(=O)N(C)C3=C2C(=O)N(c2ccc(C(=O)O)cc2)C3)cc1 (stereo not given)	8.52	
COc1ccccc1CNC(=O)CCCCn1c(=O)c2ccccc2n(CC(=O)Nc2cc(Cl)ccc2C)c1=O	-20.3	
COc1c(Cl)cc(Cl)cc1C(=O)Nc1cccc2cccnc12	-37.4	
CC(=O)c1ccc(NC(=O)CCc2nc(-c3ccc(C)cc3)no2)cc1	0	
COc1ccc2c(Cl)c(C(=O)NCc3ccco3)sc2c1		11.2 µM (active)
CC(C)c1ccc2oc(-c3cc(NC(=O)c4cccs4)ccc3Cl)nc2c1	-45.6	
CC(C)CC(=O)NC(=S)Nc1ccc(F)cc1F	46.9	
Cc1ccc(NC(=O)c2oc3ccccc3c2NC(=O)Cc2cccs2)cc1	15.5	
COc1ccc(-n2nnc(-c3nsc(NC(=O)c4ccc(C)c(C)c4)n3)c2C)cc1Cl	-0.247	
COc1ccc(-n2ccnc(NCCc3ccc(Cl)cc3)c2=O)cc1OC	-20.9	
Cc1cc(OC(C)C(=O)Nc2sc3c(c2C(N)=O)CCCC3)ccc1Cl (stereo not given)	9.91	
